Data from ChEMBL document CHEMBL1961873, “Compounds: GSK PKIS; Assays: Nanosyn kinase panel” (2012).

Assays:
[1] = molecular target: T1, Ephrin type-B receptor 2 (Homo sapiens) (UniProt P29323); details: at 1 µM
T1 sequence (whole entry): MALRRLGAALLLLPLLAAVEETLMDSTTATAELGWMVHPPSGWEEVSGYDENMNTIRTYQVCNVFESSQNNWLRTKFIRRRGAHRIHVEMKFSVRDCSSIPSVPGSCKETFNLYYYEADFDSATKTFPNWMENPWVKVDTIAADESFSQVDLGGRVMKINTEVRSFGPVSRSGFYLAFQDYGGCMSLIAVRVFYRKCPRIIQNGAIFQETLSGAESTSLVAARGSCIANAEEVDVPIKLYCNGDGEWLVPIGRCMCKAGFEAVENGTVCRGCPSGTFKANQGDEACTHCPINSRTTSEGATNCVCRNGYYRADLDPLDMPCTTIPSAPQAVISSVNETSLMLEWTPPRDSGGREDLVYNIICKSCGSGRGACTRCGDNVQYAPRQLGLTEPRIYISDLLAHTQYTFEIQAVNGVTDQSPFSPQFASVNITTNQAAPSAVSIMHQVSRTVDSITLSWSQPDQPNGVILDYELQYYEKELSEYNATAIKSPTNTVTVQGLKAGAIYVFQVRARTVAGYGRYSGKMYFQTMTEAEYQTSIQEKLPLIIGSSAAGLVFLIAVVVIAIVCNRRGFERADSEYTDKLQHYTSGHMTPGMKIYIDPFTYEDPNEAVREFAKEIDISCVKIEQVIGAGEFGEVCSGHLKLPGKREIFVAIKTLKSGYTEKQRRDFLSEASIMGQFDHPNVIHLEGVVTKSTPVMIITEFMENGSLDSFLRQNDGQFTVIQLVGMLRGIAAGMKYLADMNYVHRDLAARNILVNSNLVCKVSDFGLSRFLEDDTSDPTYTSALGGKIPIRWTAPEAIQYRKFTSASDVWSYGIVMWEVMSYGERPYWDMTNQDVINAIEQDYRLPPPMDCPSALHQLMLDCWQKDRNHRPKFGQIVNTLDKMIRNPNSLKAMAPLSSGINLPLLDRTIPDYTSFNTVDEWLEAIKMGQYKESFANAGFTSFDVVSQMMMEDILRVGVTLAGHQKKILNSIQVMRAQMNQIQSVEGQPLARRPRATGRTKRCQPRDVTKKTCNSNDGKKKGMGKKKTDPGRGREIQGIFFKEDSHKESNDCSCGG

[2] = molecular target: T2, Ephrin type-B receptor 3 (Homo sapiens) (UniProt P54753); details: at 0.1 µM
T2 sequence (whole entry): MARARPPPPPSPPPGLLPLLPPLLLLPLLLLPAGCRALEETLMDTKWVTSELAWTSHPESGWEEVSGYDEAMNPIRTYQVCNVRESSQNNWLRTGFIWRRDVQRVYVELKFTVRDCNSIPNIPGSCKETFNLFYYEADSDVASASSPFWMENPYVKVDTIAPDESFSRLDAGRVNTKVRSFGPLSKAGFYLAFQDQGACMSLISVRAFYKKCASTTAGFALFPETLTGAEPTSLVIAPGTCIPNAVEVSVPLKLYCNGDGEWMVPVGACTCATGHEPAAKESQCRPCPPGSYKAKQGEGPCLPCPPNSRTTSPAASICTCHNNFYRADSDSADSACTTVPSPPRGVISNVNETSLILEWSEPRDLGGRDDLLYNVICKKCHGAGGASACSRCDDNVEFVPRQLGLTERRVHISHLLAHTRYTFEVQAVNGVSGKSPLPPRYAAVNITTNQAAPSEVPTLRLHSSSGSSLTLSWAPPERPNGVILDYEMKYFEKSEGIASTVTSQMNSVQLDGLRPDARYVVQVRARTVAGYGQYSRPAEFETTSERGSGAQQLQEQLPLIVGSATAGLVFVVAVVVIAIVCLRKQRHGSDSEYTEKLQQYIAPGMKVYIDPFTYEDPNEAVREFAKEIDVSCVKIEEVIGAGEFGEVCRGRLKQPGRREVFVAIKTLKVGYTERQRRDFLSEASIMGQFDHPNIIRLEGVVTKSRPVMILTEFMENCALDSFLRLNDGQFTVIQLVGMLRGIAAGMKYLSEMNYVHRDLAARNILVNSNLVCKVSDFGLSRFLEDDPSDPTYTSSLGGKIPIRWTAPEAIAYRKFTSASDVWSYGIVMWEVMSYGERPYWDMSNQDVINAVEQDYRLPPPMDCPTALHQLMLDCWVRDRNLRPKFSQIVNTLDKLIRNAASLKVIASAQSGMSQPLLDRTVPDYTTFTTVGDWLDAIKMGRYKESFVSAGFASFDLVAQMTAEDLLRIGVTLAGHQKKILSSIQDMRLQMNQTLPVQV

[3] = molecular target: T2, Ephrin type-B receptor 3 (Homo sapiens); details: at 1 µM
[4] = molecular target: T3, Ephrin type-B receptor 4 (Homo sapiens) (UniProt P54760); details: at 0.1 µM
T3 sequence (whole entry): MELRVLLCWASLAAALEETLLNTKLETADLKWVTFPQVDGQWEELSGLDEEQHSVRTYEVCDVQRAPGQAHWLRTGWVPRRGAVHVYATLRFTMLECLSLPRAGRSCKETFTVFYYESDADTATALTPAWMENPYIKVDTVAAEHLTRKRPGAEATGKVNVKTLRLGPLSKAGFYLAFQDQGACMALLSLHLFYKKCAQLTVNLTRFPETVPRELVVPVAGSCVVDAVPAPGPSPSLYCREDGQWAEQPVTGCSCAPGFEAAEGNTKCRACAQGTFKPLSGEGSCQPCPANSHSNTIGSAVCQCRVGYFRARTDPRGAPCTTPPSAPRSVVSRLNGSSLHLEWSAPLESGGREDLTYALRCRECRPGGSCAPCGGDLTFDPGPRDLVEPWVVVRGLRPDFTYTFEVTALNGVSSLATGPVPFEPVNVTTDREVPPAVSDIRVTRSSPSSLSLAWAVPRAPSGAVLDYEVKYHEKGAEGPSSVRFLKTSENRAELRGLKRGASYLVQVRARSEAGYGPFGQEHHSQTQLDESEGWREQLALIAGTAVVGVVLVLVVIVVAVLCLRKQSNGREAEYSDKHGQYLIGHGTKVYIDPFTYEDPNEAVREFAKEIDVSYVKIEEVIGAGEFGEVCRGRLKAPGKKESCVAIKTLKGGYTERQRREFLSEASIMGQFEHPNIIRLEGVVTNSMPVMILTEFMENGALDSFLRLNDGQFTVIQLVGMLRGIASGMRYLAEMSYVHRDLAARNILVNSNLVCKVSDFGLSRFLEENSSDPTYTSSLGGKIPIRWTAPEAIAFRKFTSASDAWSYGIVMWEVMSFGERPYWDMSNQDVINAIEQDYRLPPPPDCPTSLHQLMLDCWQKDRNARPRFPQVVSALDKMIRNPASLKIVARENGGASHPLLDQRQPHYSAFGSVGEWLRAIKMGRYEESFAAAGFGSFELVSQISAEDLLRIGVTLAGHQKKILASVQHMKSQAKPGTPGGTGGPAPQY

[5] = molecular target: T3, Ephrin type-B receptor 4 (Homo sapiens); details: at 1 µM
[6] = molecular target: Receptor tyrosine-protein kinase erbB-2 (Homo sapiens) (UniProt P04626); details: at 0.1 µM
Receptor tyrosine-protein kinase erbB-2 (Homo sapiens), sequence (P04626 whole entry): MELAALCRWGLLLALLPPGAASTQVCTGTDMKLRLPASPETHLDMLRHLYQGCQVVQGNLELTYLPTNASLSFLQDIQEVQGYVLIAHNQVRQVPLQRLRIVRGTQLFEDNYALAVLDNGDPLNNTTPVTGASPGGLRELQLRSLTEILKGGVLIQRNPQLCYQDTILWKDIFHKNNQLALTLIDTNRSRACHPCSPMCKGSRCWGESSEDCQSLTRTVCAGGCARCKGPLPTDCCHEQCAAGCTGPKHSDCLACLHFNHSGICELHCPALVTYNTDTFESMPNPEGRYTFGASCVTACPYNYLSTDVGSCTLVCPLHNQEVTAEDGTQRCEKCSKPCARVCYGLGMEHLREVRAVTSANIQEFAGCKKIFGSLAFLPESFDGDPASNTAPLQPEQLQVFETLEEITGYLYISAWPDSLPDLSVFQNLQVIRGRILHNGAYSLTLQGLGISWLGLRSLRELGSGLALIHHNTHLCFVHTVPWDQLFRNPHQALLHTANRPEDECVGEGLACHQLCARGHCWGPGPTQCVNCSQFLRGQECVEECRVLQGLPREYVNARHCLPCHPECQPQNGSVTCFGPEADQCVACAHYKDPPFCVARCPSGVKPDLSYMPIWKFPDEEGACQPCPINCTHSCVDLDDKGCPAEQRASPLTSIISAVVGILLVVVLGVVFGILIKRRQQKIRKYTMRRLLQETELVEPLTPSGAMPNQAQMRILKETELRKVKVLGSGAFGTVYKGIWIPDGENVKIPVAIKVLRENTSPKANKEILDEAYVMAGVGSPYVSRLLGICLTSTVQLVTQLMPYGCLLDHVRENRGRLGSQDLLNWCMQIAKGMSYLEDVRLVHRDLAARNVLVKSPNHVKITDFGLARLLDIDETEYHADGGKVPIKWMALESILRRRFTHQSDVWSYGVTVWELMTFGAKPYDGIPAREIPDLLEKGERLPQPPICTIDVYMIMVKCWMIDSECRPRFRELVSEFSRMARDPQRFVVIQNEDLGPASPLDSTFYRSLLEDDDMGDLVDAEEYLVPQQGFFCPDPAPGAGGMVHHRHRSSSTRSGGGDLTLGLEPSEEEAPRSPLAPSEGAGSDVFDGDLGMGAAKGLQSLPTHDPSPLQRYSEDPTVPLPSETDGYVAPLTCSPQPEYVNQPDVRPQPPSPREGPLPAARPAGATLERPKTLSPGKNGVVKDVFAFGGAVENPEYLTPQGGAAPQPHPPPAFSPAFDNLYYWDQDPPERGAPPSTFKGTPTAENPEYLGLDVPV

[7] = molecular target: Receptor tyrosine-protein kinase erbB-2 (Homo sapiens) (UniProt P04626); details: at 1 µM
[8] = molecular target: Receptor tyrosine-protein kinase erbB-4 (Homo sapiens) (UniProt Q15303); details: at 0.1 µM
[9] = molecular target: Receptor tyrosine-protein kinase erbB-4 (Homo sapiens) (UniProt Q15303); details: at 1 µM
[10] = molecular target: Tyrosine-protein kinase Fer (Homo sapiens) (UniProt P16591); details: at 0.1 µM
[11] = molecular target: Tyrosine-protein kinase Fer (Homo sapiens) (UniProt P16591); details: at 1 µM
[12] = molecular target: Tyrosine-protein kinase Fes/Fps (Homo sapiens) (UniProt P07332); details: at 0.1 µM
Tyrosine-protein kinase Fes/Fps (Homo sapiens), sequence (P07332 whole entry): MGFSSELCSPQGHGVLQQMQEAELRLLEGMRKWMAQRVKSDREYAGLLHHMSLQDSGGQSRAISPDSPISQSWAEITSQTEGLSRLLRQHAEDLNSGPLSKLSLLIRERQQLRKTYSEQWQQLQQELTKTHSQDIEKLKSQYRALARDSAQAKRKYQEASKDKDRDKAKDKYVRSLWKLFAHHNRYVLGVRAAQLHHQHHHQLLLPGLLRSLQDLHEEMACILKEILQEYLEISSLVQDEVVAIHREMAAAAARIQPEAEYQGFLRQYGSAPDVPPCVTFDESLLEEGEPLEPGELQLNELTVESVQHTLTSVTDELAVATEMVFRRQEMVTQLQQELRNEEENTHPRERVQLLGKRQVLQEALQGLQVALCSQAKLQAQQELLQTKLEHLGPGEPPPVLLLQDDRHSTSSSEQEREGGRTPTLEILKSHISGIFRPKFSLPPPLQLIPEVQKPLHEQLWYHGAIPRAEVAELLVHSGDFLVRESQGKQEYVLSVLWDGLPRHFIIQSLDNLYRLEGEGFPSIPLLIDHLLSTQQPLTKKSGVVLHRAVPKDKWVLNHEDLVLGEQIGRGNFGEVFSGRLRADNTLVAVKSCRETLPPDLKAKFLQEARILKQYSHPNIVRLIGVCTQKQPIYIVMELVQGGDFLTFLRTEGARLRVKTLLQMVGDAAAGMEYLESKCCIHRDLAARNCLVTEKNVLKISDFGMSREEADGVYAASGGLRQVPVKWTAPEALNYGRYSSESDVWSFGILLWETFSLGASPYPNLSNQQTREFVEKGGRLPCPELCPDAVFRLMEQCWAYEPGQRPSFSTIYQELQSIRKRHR

[13] = molecular target: Tyrosine-protein kinase Fes/Fps (Homo sapiens) (UniProt P07332); details: at 1 µM
[14] = molecular target: Fibroblast growth factor receptor 1 (Homo sapiens) (UniProt P11362); details: at 0.1 µM
Fibroblast growth factor receptor 1 (Homo sapiens), sequence (P11362 22-822 limits assumed): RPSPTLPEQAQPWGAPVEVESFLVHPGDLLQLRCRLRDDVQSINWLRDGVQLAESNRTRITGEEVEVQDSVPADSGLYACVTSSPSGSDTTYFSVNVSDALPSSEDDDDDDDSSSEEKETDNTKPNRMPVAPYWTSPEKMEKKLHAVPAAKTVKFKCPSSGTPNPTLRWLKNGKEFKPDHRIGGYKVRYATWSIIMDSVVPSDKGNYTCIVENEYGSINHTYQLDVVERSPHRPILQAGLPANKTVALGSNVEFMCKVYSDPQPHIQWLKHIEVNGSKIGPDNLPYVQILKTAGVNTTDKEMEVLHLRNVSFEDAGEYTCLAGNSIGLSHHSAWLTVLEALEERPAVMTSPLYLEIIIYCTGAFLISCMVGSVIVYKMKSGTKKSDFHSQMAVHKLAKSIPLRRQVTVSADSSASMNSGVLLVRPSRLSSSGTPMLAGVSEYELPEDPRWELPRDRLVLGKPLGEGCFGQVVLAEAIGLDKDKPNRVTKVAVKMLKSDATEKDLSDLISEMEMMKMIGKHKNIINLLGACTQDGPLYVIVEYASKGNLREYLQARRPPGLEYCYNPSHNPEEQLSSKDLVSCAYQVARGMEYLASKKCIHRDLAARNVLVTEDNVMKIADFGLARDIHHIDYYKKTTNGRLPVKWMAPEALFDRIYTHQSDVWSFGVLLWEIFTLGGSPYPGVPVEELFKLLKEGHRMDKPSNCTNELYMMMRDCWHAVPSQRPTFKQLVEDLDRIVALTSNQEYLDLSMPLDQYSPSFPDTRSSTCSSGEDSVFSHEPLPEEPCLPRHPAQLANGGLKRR

[15] = molecular target: Fibroblast growth factor receptor 1 (Homo sapiens) (UniProt P11362); details: at 1 µM
[16] = molecular target: Fibroblast growth factor receptor 2 (Homo sapiens) (UniProt P21802); details: at 0.1 µM
[17] = molecular target: Fibroblast growth factor receptor 2 (Homo sapiens) (UniProt P21802); details: at 1 µM
[18] = molecular target: Fibroblast growth factor receptor 3 (Homo sapiens) (UniProt P22607); details: at 0.1 µM
Fibroblast growth factor receptor 3 (Homo sapiens), sequence (P22607 23-806 limits assumed): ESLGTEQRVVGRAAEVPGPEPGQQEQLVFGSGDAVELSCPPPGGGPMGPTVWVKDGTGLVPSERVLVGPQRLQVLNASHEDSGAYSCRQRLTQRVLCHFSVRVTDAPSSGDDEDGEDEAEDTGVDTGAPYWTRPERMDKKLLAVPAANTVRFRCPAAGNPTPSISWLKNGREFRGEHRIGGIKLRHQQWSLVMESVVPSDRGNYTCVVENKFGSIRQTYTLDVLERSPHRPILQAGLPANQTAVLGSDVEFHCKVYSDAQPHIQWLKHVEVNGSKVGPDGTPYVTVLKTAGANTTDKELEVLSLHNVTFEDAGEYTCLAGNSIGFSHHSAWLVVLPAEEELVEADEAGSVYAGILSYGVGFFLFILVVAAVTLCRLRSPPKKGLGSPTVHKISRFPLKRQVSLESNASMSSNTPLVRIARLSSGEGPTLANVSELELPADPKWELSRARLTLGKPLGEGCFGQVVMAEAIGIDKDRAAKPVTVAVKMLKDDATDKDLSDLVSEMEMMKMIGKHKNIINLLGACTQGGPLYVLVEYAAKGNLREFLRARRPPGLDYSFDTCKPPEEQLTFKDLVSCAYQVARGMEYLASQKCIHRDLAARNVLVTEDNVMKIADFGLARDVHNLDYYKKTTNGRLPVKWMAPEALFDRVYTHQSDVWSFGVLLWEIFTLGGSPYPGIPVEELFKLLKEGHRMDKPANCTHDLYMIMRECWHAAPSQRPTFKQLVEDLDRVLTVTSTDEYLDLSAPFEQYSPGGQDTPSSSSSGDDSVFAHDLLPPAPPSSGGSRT

[19] = molecular target: Fibroblast growth factor receptor 3 (Homo sapiens) (UniProt P22607); details: at 1 µM
[20] = molecular target: Fibroblast growth factor receptor 4 (Homo sapiens) (UniProt P22455); details: at 0.1 µM;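 further: values are mean percent inhibition of FGFR4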
Fibroblast growth factor receptor 4 (Homo sapiens), sequence (P22455 22-802 limits assumed): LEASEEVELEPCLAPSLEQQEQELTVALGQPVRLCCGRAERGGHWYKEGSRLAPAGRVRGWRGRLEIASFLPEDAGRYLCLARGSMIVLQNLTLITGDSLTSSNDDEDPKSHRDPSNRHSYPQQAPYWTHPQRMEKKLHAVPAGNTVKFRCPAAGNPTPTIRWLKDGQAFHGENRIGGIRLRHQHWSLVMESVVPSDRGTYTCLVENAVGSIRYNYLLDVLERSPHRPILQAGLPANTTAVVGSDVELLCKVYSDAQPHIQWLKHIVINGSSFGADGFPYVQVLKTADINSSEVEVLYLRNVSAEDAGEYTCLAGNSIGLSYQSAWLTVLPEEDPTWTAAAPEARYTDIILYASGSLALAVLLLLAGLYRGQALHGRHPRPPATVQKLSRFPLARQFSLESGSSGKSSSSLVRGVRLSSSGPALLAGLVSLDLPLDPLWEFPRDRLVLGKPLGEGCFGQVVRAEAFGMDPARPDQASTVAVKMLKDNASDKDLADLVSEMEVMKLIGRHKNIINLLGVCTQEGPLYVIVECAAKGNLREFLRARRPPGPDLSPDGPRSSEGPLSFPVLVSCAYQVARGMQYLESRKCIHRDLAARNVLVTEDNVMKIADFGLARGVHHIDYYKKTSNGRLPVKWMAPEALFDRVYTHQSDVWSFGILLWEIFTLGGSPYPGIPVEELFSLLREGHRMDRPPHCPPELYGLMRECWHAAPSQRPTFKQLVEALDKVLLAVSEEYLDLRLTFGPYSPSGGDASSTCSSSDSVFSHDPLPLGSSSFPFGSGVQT

Row | Compound | inhibition [1] [%] | inhibition [2] [%] | inhibition [3] [%] | inhibition [4] [%] | inhibition [5] [%] | inhibition [6] [%] | inhibition [7] [%] | inhibition [8] [%] | inhibition [9] [%] | inhibition [10] [%] | inhibition [11] [%] | inhibition [12] [%] | inhibition [13] [%] | inhibition [14] [%] | inhibition [15] [%] | inhibition [16] [%] | inhibition [17] [%] | inhibition [18] [%] | inhibition [19] [%] | inhibition [20] [%]
1 | COc1cccc(-n2ncc3c(N/N=C/c4ccc(S(C)(=O)=O)cc4)ncnc32)c1 | 11.5 | -0.24 | -2.08 | -0.79 | 6.93 | 2.7 | 3.96 | 7.91 | 7.9 | 1.13 | 2.49 | 0.5 | 0.07 | 3.99 | 0.92 | -2.62 | 4.85 | 1.85 | 4.08 | -2.71
2 | C[C@@H](Oc1cc(-n2cnc3ccc(OC[C@@H](O)CO)cc32)sc1C(N)=O)c1ccccc1Cl | -2.42 | -1.05 | -0.83 | -3.41 | -0.4 | 0 | 0.61 | -3.03 | -1.55 | -1.75 | 4.95 | -0.94 | 0.05 | -7.07 | 0.72 | -1.37 | 8.23 | 0.92 | 6.57 | -1.57
3 | O=C1Nc2ccccc2/C1=C/Nc1ccc2[nH]c(=O)[nH]c2c1 | 20.6 | 6.46 | 5.55 | 5.44 | 5.98 | 3.93 | 2.8 | 9.76 | 15.3 | 3.27 | 12.1 | 4.03 | 5.17 | 7.8 | 16.5 | 9.08 | 35 | 10 | 33 | 1.89
4 | CN(C)C(=O)O[C@@H]1CN[C@@H](C#Cc2cc3ncnc(Nc4ccc(OCc5cccc(F)c5)c(Cl)c4)c3s2)C1 | -1.82 | 2.5 | -1.81 | 1.64 | 3.64 | -1.37 | 27.1 | 107 | 130 | 0.75 | -0.72 | -0.22 | 1.12 | -0.27 | 1.69 | 0.19 | 4.88 | -0.96 | 2.96 | -1.62
5 | Nc1ccc(C#Cc2cncnc2Nc2ccc(OCc3cccc(F)c3)c(Cl)c2)cc1 | 6.65 | 3.43 | 3.54 | 0.47 | 2.45 | 5.63 | 10.1 | 12.9 | 54.4 | 2.93 | 1.48 | 2.44 | 2.24 | 2.53 | 4.37 | 3.89 | 4.27 | 3.12 | 4.49 | 2.37
6 | CN(C)C(=O)O[C@H]1CN[C@H](C#Cc2cc3ncnc(Nc4ccc(OCc5cccc(F)c5)c(Cl)c4)c3s2)C1 | 14.1 | 4.55 | 5.69 | 2.43 | 3.92 | 4 | 50.4 | 92.5 | 120 | 1.02 | -0.03 | 2.17 | 3.06 | 2.33 | 5.24 | 2.11 | 7.78 | 5.3 | 5.64 | 0.8
7 | O=S(=O)(CCOCc1ccc(-c2ccc3ncnc(Nc4ccc(OCc5cccc(F)c5)c(Cl)c4)c3c2)o1)c1ccccc1 | 6.76 | -0.47 | 3.29 | 1.15 | 1.36 | 11.6 | 69.8 | 27.5 | 82.6 | -3.62 | -0.81 | 0.82 | 1.19 | 1.05 | 5.27 | -0.62 | 3.75 | 0.41 | 6.24 | 1.07
8 | CC(C)c1ccc2c(c1)NC(=O)/C2=N/Nc1ccc(S(N)(=O)=O)cc1 | 3.71 | 0.49 | 1.76 | 1.07 | 0.29 | 3 | 2.17 | 1.45 | 2.39 | 0.16 | 1 | 0.91 | -0.14 | 3.46 | -0.01 | 0.48 | 5.04 | 1.14 | 3.91 | 2.58
